Assay results reported in ChEMBL document CHEMBL1157539, “Thousands of chemical starting points for antimalarial lead identification” (Nature, 2010).

tested on: Plasmodium falciparum; test: GSK_TCMDC: Inhibition of Plasmodium falciparum Dd2 in whole red blood cells, using parasite LDH activity as an index of growth. Test compounds present at 2uM; type: functional

Structure (SMILES)	Inhibition [%]
O=C(NCc1cccc(F)c1)Nc1ccc(-c2ccc(-c3nc4cc(C(F)(F)F)ccc4[nH]3)cc2)cc1	24
COc1cc2nc(N3CCC(CNC(=O)c4ccc(OC(F)(F)F)cc4)CC3)nc(N)c2cc1OC.O=C(O)C(F)(F)F	98
COc1cccc2cc(C(=O)N[C@@H](CC(C)C)C(=O)N[C@H](/C=N/NC(=O)Cc3cccnc3)CCc3ccccc3)oc12	54
O=C(NCc1ccc(Cl)c(Cl)c1)c1cccc(C2CCCN(Cc3ccc4[nH]cnc4c3)C2)c1 (configuration not stated)	30
COc1cc2c(cc1S(=O)(=O)c1ccc(NC(=O)c3cccc(C(F)(F)F)c3)cc1)CCN(C)CC2	25
O=C(NCc1ccc(C(=O)NCc2cccc3ccccc23)cc1)c1ccc(O)c(-c2ccc(Cl)c(Cl)c2)c1	31
O=C(c1cccc(-c2noc(C(F)(F)F)n2)c1)N1CCN(c2nsc3ccccc23)CC1	81
CCOc1c(OC)ccc2c1CCN(CCN1CCC(NC(=O)c3ccc(-c4cccc(C(F)(F)F)c4C(F)(F)F)cc3)CC1)C2	57
Cc1cc(C(F)(F)F)n2nc(C(=O)N(Cc3cncn3Cc3cccc(F)c3)CC3CC3)cc2n1	92
CCNc1cc(C(=O)N[C@@H](Cc2cccc(F)c2)[C@H](O)CNC(C)CCCC(C)C)cc(N2CCCCS2(=O)=O)c1.Cl (some centres not stated)	97
CC(CCc1ccccc1)NCC(O)c1cccc([N+](=O)[O-])c1 (configuration not stated)	98
CCOc1cc(N)c2nc3ccc([N+](=O)[O-])cc3cc2c1	78
CCOC(=O)c1ccc(NC(=O)Nc2cccc(-c3cccc(-c4nc5cccc(C)c5[nH]4)c3)c2)cc1	99
COc1ccc2[nH]ccc(=NN=Cc3cccc(Cl)c3)c2c1	99
CN(C)CCN(Cc1ccccc1)c1ccc([N+](=O)[O-])cc1C(F)(F)F.O=C(O)C(F)(F)F	89
N=C(N)NC(=O)Nc1cc(Cl)c(Cl)c(Br)c1	99
O=C(NC1CCN(Cc2ccccc2)CC1)c1ccc(-c2nc3cc(F)c(F)cc3[nH]2)s1	97
CCC(=O)Nc1ccc(C(O)CN2CCC3(C=Cc4ccccc4O3)CC2)cc1 (configuration not stated)	47
O=C(NC1CCN(Cc2cccc(C(F)(F)F)c2)CC1)c1ccc(-c2cccc(Cl)c2)s1.O=C(O)C(F)(F)F	33
CCCCCCCc1c(C)nc2cc(OC)ccc2c1O	98
O=C(Nc1ccccc1C(F)(F)F)Nc1nn(Cc2c(F)cccc2Cl)cc1Br	86
COc1cc2nc(N3CCN(c4nc(N)c5cc(OC)c(OC)cc5n4)CC3)nc(N)c2cc1OC	99
Cc1cc(C)cc(OCC(O)CN(Cc2cc(Cl)cc(Cl)c2)C(=O)Nc2ccc(Cl)cc2)c1 (configuration not stated)	43
Cc1cc(CN2C(=O)C(c3ccccc3)(c3ccccc3)N=C2N)c(C(F)(F)F)o1	84
O=[N+]([O-])c1ccc2c(c1)c1ccccc1n2Cc1ccccc1O	84
O=S(=O)(c1cc2ccccc2s1)N(CCC(O)(C(F)(F)F)C(F)(F)F)Cc1cccc(O)c1	99
CC(CN(C)C)C(=O)Nc1ccc(-c2cccc(-c3nc4cc(C(F)(F)F)ccc4[nH]3)c2)cc1 (configuration not stated)	85

tested on: HepG2; test: GSK_TCMDC: Percent inhibition of human HepG2 cell line. Test compounds present at 10uM.; type: functional

Structure (SMILES)	Inhibition [%]
CCCS(=O)(=O)c1nc(S(=O)(=O)c2ccc(Cl)cc2)c(N2CCCCC2)s1	3
COc1ccc(CNc2nccc3ccc(-c4ccc5nccn5c4)cc23)cc1.O=C(O)C(F)(F)F	17
CCCC(C)NC(=O)[C@H]1CNCCN1C(=O)CCCc1ccccc1.O=C(O)C(F)(F)F (some centres not stated)	47
Cc1cc(O)c(-c2ccc(Sc3ccc(Cl)cc3)cc2)c(C)n1	0
COc1ccc2nccc([C@@H](O)CN3CCC(NCc4cc5c(F)ccc(F)c5[nH]4)CC3)c2n1.CS(=O)(=O)O	22
COc1ccc2nccc(N3C[C@H]4C[C@@H]3CN4CCNCc3ccc4c(n3)NC(=O)CS4)c2n1.Cl	21
Cc1cc(NC(=O)c2ccc(S(=O)(=O)N(Cc3ccccc3)C(C)C)cc2)no1	0
Nc1ncc(-c2cn[nH]c2)cc1-c1nc2ccc(Cl)cc2[nH]1	46
Cc1cccc(-c2nn(-c3ccccc3)cc2C(=O)Nc2nnc(C)o2)c1	38
O=C(c1ccc(F)c(F)c1)N1CCOC(CCN2CCC(c3ccccc3)CC2)(c2ccc(Cl)c(Cl)c2)C1 (configuration not stated)	51
CS(=O)(=O)NCCCNCc1ccc(-c2ccc(-c3nc4cc(C(F)(F)F)ccc4[nH]3)cc2)cc1.O=C(O)C(F)(F)F	25
CC(NC(=O)c1ccc(O)c(-c2ccc(Cl)c(Cl)c2)c1)C(=O)NCCN1CCOCC1 (configuration not stated)	2
O=C(Nc1ccc(-c2cccc(-c3nc4ccccc4[nH]3)c2)cc1)Nc1ccc2c(c1)OCO2	55
O=C(NCc1cccc(F)c1)Nc1ccc(-c2ccc(-c3nc4cc(C(F)(F)F)ccc4[nH]3)cc2)cc1	46
COc1cc2nc(N3CCC(CNC(=O)c4ccc(OC(F)(F)F)cc4)CC3)nc(N)c2cc1OC.O=C(O)C(F)(F)F	16
COc1cccc2cc(C(=O)N[C@@H](CC(C)C)C(=O)N[C@H](/C=N/NC(=O)Cc3cccnc3)CCc3ccccc3)oc12	6
O=C(NCc1ccc(Cl)c(Cl)c1)c1cccc(C2CCCN(Cc3ccc4[nH]cnc4c3)C2)c1 (configuration not stated)	3
COc1cc2c(cc1S(=O)(=O)c1ccc(NC(=O)c3cccc(C(F)(F)F)c3)cc1)CCN(C)CC2	18
O=C(NCc1ccc(C(=O)NCc2cccc3ccccc23)cc1)c1ccc(O)c(-c2ccc(Cl)c(Cl)c2)c1	0
O=C(c1cccc(-c2noc(C(F)(F)F)n2)c1)N1CCN(c2nsc3ccccc23)CC1	18

Structure (SMILES)	Inhibition [%]
CCOc1c(OC)ccc2c1CCN(CCN1CCC(NC(=O)c3ccc(-c4cccc(C(F)(F)F)c4C(F)(F)F)cc3)CC1)C2	30
Cc1cc(C(F)(F)F)n2nc(C(=O)N(Cc3cncn3Cc3cccc(F)c3)CC3CC3)cc2n1	0
CCNc1cc(C(=O)N[C@@H](Cc2cccc(F)c2)[C@H](O)CNC(C)CCCC(C)C)cc(N2CCCCS2(=O)=O)c1.Cl (some centres not stated)	0
CC(CCc1ccccc1)NCC(O)c1cccc([N+](=O)[O-])c1 (configuration not stated)	0
CCOc1cc(N)c2nc3ccc([N+](=O)[O-])cc3cc2c1	73
CCOC(=O)c1ccc(NC(=O)Nc2cccc(-c3cccc(-c4nc5cccc(C)c5[nH]4)c3)c2)cc1	37
COc1ccc2[nH]ccc(=NN=Cc3cccc(Cl)c3)c2c1	1
CN(C)CCN(Cc1ccccc1)c1ccc([N+](=O)[O-])cc1C(F)(F)F.O=C(O)C(F)(F)F	40
N=C(N)NC(=O)Nc1cc(Cl)c(Cl)c(Br)c1	16
O=C(NC1CCN(Cc2ccccc2)CC1)c1ccc(-c2nc3cc(F)c(F)cc3[nH]2)s1	6
CCC(=O)Nc1ccc(C(O)CN2CCC3(C=Cc4ccccc4O3)CC2)cc1 (configuration not stated)	48
O=C(NC1CCN(Cc2cccc(C(F)(F)F)c2)CC1)c1ccc(-c2cccc(Cl)c2)s1.O=C(O)C(F)(F)F	26
CCCCCCCc1c(C)nc2cc(OC)ccc2c1O	5
O=C(Nc1ccccc1C(F)(F)F)Nc1nn(Cc2c(F)cccc2Cl)cc1Br	0
COc1cc2nc(N3CCN(c4nc(N)c5cc(OC)c(OC)cc5n4)CC3)nc(N)c2cc1OC	13
Cc1cc(C)cc(OCC(O)CN(Cc2cc(Cl)cc(Cl)c2)C(=O)Nc2ccc(Cl)cc2)c1 (configuration not stated)	0
Cc1cc(CN2C(=O)C(c3ccccc3)(c3ccccc3)N=C2N)c(C(F)(F)F)o1	11
O=[N+]([O-])c1ccc2c(c1)c1ccccc1n2Cc1ccccc1O	0
O=S(=O)(c1cc2ccccc2s1)N(CCC(O)(C(F)(F)F)C(F)(F)F)Cc1cccc(O)c1	0
CC(CN(C)C)C(=O)Nc1ccc(-c2cccc(-c3nc4cc(C(F)(F)F)ccc4[nH]3)c2)cc1 (configuration not stated)	30
